TDP1 cell noCPT – qHTS for Inhibitors of human tyrosyl-DNA phosphodiesterase 1 (TDP1): qHTS in cells in absence of CPT | Potency, µM (highest dose often 46.2 µM), usual class: inhibitors | DT40 Tdp1-/- hTDP1 cells, no CPT, ATP luminescence, 48 h | hit rate 15% among 420,000; further: nearly all actives have a fitted effect of over 55% in size
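Readout: luminescence from CellTiter-Glo after 30 min in the dark at RT. Cells: DT40 Tdp1-/- with stable hTDP1, 400/well. Exposure: compounds alone, ≥48 hr, 37 °C.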
TDP1 block – blocks human tyrosyl-DNA phosphodiesterase 1. Q9NUW8. hit rate 0.28% among 350,000. recombinant TDP1, AlphaScreen DNA substrate cleavage. Potency, µM (top dose mostly 130 µM), actives largely listed as inhibitors; further: nearly all actives have a fitted effect of over 40% in size
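Compounds were preincubated with Tdp1 (1 nM final) for 15 min at room temperature before substrate (15 nM final) started a 5 min reaction; beads (10 ug/ml final) were then added for 10 min before AlphaScreen detection.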
PLK1 PBD block – blocks phosphopeptide binding to human PLK1 polo-box domain | P53350 | Plk1 PBD binding of FITC phosphopeptide, fluorescence polarization | Potency, µM, actives largely listed as inhibitors | hit rate 2.8% among 360,000; further: series mostly up to about 57 µM; nearly all actives have a fitted effect of over 65% in size
GCN5L2 inh – inhibitors of human GCN5L2 histone acetyltransferase | hit rate 0.21% among 390,000 | Potency, µM (titrated, usually from 58.9 µM), actives largely listed as inhibitors | GCN5L2 HAT assay, ThioGlo1 CoA-SH fluorescence | AID 504327
Target sequence (Q92830 whole entry, looked up): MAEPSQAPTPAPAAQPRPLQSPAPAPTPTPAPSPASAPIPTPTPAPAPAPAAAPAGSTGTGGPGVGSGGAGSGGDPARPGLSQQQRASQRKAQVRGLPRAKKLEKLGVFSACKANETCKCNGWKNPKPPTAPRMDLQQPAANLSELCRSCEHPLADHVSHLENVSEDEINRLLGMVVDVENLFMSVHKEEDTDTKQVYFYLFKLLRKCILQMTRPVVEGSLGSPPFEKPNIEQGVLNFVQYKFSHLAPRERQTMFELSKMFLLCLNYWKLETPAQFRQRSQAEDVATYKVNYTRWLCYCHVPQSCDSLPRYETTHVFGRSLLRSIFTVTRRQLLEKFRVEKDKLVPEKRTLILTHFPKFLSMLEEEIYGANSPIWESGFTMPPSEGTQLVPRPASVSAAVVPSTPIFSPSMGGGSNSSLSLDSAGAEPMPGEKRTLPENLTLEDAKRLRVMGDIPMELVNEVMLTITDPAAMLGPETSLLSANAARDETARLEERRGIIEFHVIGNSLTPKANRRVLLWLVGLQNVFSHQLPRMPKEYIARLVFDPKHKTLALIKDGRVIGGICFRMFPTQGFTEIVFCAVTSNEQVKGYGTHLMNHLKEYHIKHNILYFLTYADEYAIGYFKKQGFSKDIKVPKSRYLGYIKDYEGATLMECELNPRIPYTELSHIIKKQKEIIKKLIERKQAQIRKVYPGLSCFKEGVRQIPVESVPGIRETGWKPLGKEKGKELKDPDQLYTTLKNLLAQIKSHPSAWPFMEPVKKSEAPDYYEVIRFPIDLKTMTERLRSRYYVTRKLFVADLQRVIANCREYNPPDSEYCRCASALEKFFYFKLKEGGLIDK
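GCN5L2 (20 nM) in 50mM HEPES pH 7.5, 0.1mM EDTA, 0.01% Tween-20 preincubated 15 min with compounds at room temperature. Reaction started with H3(1-25) 75uM, acetyl-CoA 70uM, ThioGlo1 50uM; CoA-thiol fluorescence (Ex340/Em540) read at 0 and 20 min.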
DT40 TDP1 CPT – growth inhibition of DT40 Tdp1-/-;hTDP1 cells with camptothecin (screen for TDP1 inhibitors); chicken DT40 Tdp1-/-;hTDP1 cells + 20 nM CPT, ATP luminescence, 48 h; Potency, µM (highest dose often 46.2 µM), actives largely listed as inhibitors; hit rate 12% among 420,000; AID 686979; further: nearly all actives have a fitted effect of over 55% in size
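Cell growth measured by CellTiter-Glo luminescence after a minimum 48 h, 37 C compound exposure with 20 nM CPT in Tdp1-knockout DT40 cells stably expressing hTDP1, seeded 400/well; qHTS titration format.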
VDR inh – blocks the human vitamin D receptor; P11473; VDR-SRC2-3 peptide fluorescence polarization, 2 h; Potency, µM, most hits filed as inhibitors; hit rate 0.93% among 400,000; AID 504847
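Two reagent solutions held at 4 deg C in the dark were dispensed, compounds pinned at 23 nl, and the mixture incubated 2 h at room temperature. Read-out: fluorescence polarization of VDR–SRC2-3 peptide binding.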
Numbers stand for hits; – = inactive; ? = inconclusive; · = not tested or not shown; ! = repeats disagree; [ ] = another dose, or the depositor's remark. Only some compounds are listed: those with a hit (about 18% of all), similar ones and a draw of the others. The call rests on the fitted dose curve; in most records, active means well fitted curve in the direction sought with a large enough effect; inconclusive means small, poorly fitted or top-dose-only effect, or another doubt; inactive means no such curve, though single readings can be large; an effect the other way counts as inactive or inconclusive.

SMILES	TDP1 cell noCPT	TDP1 block	PLK1 PBD block	GCN5L2 inh	DT40 TDP1 CPT	VDR inh
COc1ccccc1NC(=O)Cc1cccc2ccccc12	?	·	–	–	?	–
COc1ccc(CNC(=O)C(=O)NCCC2CCCCN2S(=O)(=O)c2ccc(C)cc2)cc1 (stereo unspecified)	25.9µM	–	–	–	16.4µM	–
CCN(C(=O)Cn1cnc2c1c(=O)n(C)c(=O)n2C)C1CCS(=O)(=O)C1 (stereo unspecified)	–	–	–	–	–	–
O=C(NC1C=CS(=O)(=O)C1)c1ccccc1 (stereo unspecified)	–	–	–	–	–	–
CCOc1ccccc1NC(=O)CSc1nc2c(oc3ccccc32)c(=O)n1-c1ccc(F)cc1	6.5µM	–	·	–	8.2µM	–
C/C(=N\NC(=O)c1cccs1)c1cccnc1	26µM	–	21µM	–	15µM	79µM
CC(=O)Nc1ccc2nc(CN3CCC(CO)(CCc4ccccc4)CC3)ccc2c1	?	·	–	–	?	–
Cc1ccc(NC(=O)c2c(NC(=O)Cc3ccccc3)sc3c2CCCC3)cc1	?	–[12.3 µM]	·	–	?	–
CC(C)CN(C(=O)CN1CCc2ccccc21)c1c(N)n(CC(C)C)c(=O)[nH]c1=O	–	–	–	–	–	–
CCCCCCCCCCCCCCCC(=O)OC[C@@H](COP(=O)([O-])OCC[N+](C)(C)C)OC(=O)CCCCCCCCCCCCCCC	–	–	·	–	–	–
CCCCn1nc(C(=O)N2CCN(S(=O)(=O)c3ccccc3)CC2)c2ccccc2c1=O	15µM	–	–	–	?	–
CC1=Nc2cc(C(=O)NCCCOC(C)C)ccc2Sc2ccc(C)cc21	4.6µM	–	–	–	5.2µM	–
COc1ccccc1NS(=O)(=O)c1cc(NC(=O)c2ccccc2C)ccc1N1CCOCC1	?	·	–	·	?	–
CC1(C(=O)NCc2ccccc2)CCC(=O)N1C1CCN(Cc2ccccc2)CC1 (stereo unspecified)	–	·	–	·	–	·
COc1ccc(-n2c(=O)c3c4c(sc3n(Cc3ccc(F)cc3)c2=O)CCCC4)c(OC)c1	14.6µM	–	·	–	20.6µM	–
O=C(NC1CCCC1)c1cccc2c1C(=O)c1ccc(N3CCCCC3)cc1S2(=O)=O	?	–	–	–	?	–
O=C(Nc1ccc2nc(SCCOc3ccccc3)sc2c1)c1ccccc1F	?	–	·	–	?	–
C/C(=C/CCC(C)(O)C1CC[C@@]2(C)[C@@H]3CC=C4[C@@H](CC[C@H](O[C@H]5O[C@@H](CO)[C@H](O)[C@@H](O)[C@@H]5O)C4(C)C)[C@]3(C)C(=O)C[C@]12C)CO[C@@H]1O[C@H](CO)[C@@H](O)[C@H](O)[C@H]1O (stereo partly specified)	–	–	–	–	–	–
COc1cc(CNc2ccc(C)c(C)c2)cc(OC)c1OC	1.3µM	?	–	–	2.1µM	–
COc1c(C)cccc1C(=O)Nc1ccc(CN2CCOCC2)cc1	–	–	–	–	–	–
Cc1cc(C)n(CC(=O)N/N=C/c2cc([N+](=O)[O-])ccc2O)n1	15µM	–	–	–	21µM	–
CC(=O)C1(O)C(C)CC2C3CC(F)C4(O)CC(O)CCC4(C)C3CCC21C (stereo unspecified)	–	·	–	·	–	–
CCOc1ccc(NC(=O)c2ccc(F)cc2F)cc1	–	·	–	·	–	–
CCCNC(=O)c1sc2c(c1C(=O)Nc1ccccn1)CCCC2	18µM	–	–	–	26µM	–
CCOc1ccc(N(CC(=O)Nc2nccs2)S(=O)(=O)c2c(C)[nH]c(=O)[nH]c2=O)cc1	–	–	–	–	–	–
SMILES	TDP1 cell noCPT	TDP1 block	PLK1 PBD block	GCN5L2 inh	DT40 TDP1 CPT	VDR inh
CCc1cc(C(=O)N/N=C/c2ccc(O)cc2)c2ccccc2n1	8.2µM	–	–	–	–	–
Cc1cc(C)c2oc(-c3cccc(NC(=O)COc4ccc(Cl)cc4C)c3C)nc2c1	–	·	·	·	5µM	·
Cc1ncc(Cc2ccccc2)c(C2CCN(S(=O)(=O)C[C@]34CC[C@H](CC3=O)C4(C)C)CC2)n1	15µM	·	·	·	?	·
Cc1cc2c(n1-c1ccc(Cl)cc1)CC(C)(C)CC2=O	–	–	–	–	?	–
COc1ccc2oc(-c3ccc(O)cc3)cc(=O)c2c1	26.6µM	–	·	·	?	·
COc1ccc(-c2cc(=O)n(-c3nc4ccccc4[nH]3)[nH]2)cc1	–	–	–	?	35µM	–
COC(=O)c1ccccc1NC(=O)c1noc2c1CSc1ccccc1-2	–	–	·	–	–	–
Cc1ccc(NC(=O)Cn2cc(C(F)(F)F)cc(Cl)c2=O)cc1Cl	–	–	–	–	–	–
N#CC(=Cc1ccc(-c2ccccc2)cc1)C(=O)c1ccccc1	–	·	1.5µM	·	?	·
CC[C@H](C)[C@H]1O[C@]2(CC[C@@H]1C)C[C@@H]1C[C@@H](CC=C(C)[C@@H](O[C@H]3C[C@H](OC)[C@@H](O[C@H]4C[C@H](OC)[C@@H](O)[C@H](C)O4)[C@H](C)O3)[C@@H](C)C=CC=C3CO[C@@H]4[C@H](O)C(C)=C[C@@H](C(=O)O1)[C@]34O)O2	3.7µM	·	–	·	3.7µM	–
Cc1cccc(-n2c(SCC(=O)Nc3ccccc3C)nc3c(oc4ccccc43)c2=O)c1	5.2µM	–	·	–	7.3µM	–
CN(/N=C/c1cc(Cl)ccc1O)C1=NS(=O)(=O)c2ccccc21	18µM	·	–	–	16µM	–
CC1(C(=O)Nc2ccc(Cl)c(C(F)(F)F)c2)Cc2c(-c3ccccc3)ccnc2O1 (stereo unspecified)	?	·	–	·	?	·
O=C(O)CCCN1C(=O)/C(=C\c2ccc(-c3nc4ccccc4s3)o2)SC1=S	?	?	11µM	?	?	?
Fc1ccccc1COc1ccc(Br)cc1CNCC1CCCO1 (stereo unspecified)	15µM	–	–	–	?	–
CC(C)(C)c1ccc(-n2nc(C(N)=O)c(O)cc2=O)cc1	?	–	4.74µM	–	?	?
CN(C)CCCN(C(=O)c1ccc(Br)s1)c1nc2cc3c(cc2s1)OCO3	15µM	–	–	–	9.2µM	–
Cc1cc(F)ccc1C(O)c1ncc(-c2cccc3ccccc23)[nH]1 (stereo unspecified)	?	·	–	·	?	·
CCCc1ccc(C(C)NC(=O)c2cnccn2)cc1 (stereo unspecified)	23µM	–	–	–	?	–
CCCCc1cc(=O)oc2cc(C)c3c(C(C)(C)C)coc3c12	?	–	·	–	?	–

Screening results (PubChem BioAssay)
